Values joined by “and” are separate entries in the source; they are usually repeats but may differ in a detail not shown here. Identical values can stand only once. About 83,000 compounds went through this panel and 20% of them were active in at least one assay; those are over-represented in the sample as a whole.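 Interpretation: 100, growth as untreated; towards 0, rising growth inhibition; 0, no net growth; 0 to -100, cell death. Compounds scoring below 10 were considered active.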 Active and inactive are the calls of the source.
How the values were obtained:
Assay in all cases: NCI-60 one-dose screen, 48 h (100 = growth as untreated, 0 = no growth, -100 = all killed)
Conditions in all cases: 10 µM unless noted
SR leukemia = test system: SR leukemia
RPMI-8226 leukemia = test system: RPMI-8226 leukemia
OVCAR-8 ovarian = test system: OVCAR-8 ovarian
OVCAR-4 ovarian = test system: OVCAR-4 ovarian
SK-OV-3 ovarian = test system: SK-OV-3 ovarian
IGROV1 ovarian = test system: IGROV1 ovarian
OVCAR-3 ovarian = test system: OVCAR-3 ovarian
HS 578T breast = test system: HS 578T breast
NCI/ADR-RES ovarian = test system: NCI/ADR-RES ovarian
T-47D breast = test system: T-47D breast
BT-549 breast = test system: BT-549 breast
MDA-MB-435 melanoma = test system: MDA-MB-435 melanoma
SW-620 colon = test system: SW-620 colon
MCF7 breast = test system: MCF7 breast
HCT-116 colon = test system: HCT-116 colon
HCC-2998 colon = test system: HCC-2998 colon
KM12 colon = test system: KM12 colon
OVCAR-5 ovarian = test system: OVCAR-5 ovarian

Measured: growth

CCOc1ccc(N2C(N)=NC(N)=NC2(C)C)cc1
-4.32% (active) and 90% (inactive): RPMI-8226 leukemia
-35.8% (active) and 107% (inactive): OVCAR-3 ovarian
inactive: OVCAR-8 ovarian 25.8% and 91.2% | OVCAR-4 ovarian 42.4% and 108% | SK-OV-3 ovarian 15.7% and 80.1% | IGROV1 ovarian 45.7% and 80.8% | HS 578T breast 35.9% and 96% | T-47D breast 38% and 86% | BT-549 breast 59.6% and 83.4% | SW-620 colon 16.2% and 75.8% | HCT-116 colon 21.4% and 63.1% | HCC-2998 colon 40.2% and 112% | KM12 colon 25.1% and 95.6%
9.74% (active) and 101% (inactive): NCI/ADR-RES ovarian
6.3% (active) and 88.3% (inactive): MCF7 breast
5.52% (active) and 92.7% (inactive): SR leukemia
-42.8% (active) and 82.7% (inactive): MDA-MB-435 melanoma

O=Nc1c(O)ccc2ccccc12
6.43% (active) and 97.7% (inactive): NCI/ADR-RES ovarian
6.49% (active) and 81% (inactive): HCT-116 colon
-83.9% (active) and 116% (inactive): MDA-MB-435 melanoma
inactive: SR leukemia 23.6% and 87.6% | RPMI-8226 leukemia 37.8% and 79.9% | OVCAR-4 ovarian 19% and 89% | IGROV1 ovarian 51.5% and 42% | HS 578T breast 54% and 112% | T-47D breast 15.5% and 76.1% | BT-549 breast 94.5% and 90.8% | SW-620 colon 27.5% and 83.9% | MCF7 breast 67.8% and 78.1% | HCC-2998 colon 110% and 97.4% | KM12 colon 66.8% and 109%
-3.35% (active) and 93% (inactive): OVCAR-8 ovarian
1.11% (active) and 81% (inactive): OVCAR-3 ovarian

COc1ccc2c(c1)c(-c1nc(-c3c[nH]c4c(Cl)nccc34)cs1)cn2C
active: T-47D breast -4.46% | MCF7 breast 8.44%
inactive: SR leukemia 32.1% | RPMI-8226 leukemia 78% | OVCAR-8 ovarian 95.1% | OVCAR-4 ovarian 34% | SK-OV-3 ovarian 78.6% | IGROV1 ovarian 56.5% | OVCAR-3 ovarian 47.9% | HS 578T breast 87.6% | NCI/ADR-RES ovarian 95.5% | BT-549 breast 98.8% | MDA-MB-435 melanoma 98.3% | SW-620 colon 103% | HCT-116 colon 92.7% | HCC-2998 colon 74.6% | KM12 colon 30.8%

CCOC(=O)C1=C(C)NC(=O)NC1c1c(Cl)n(-c2ccccc2)c2ccccc12 (centres undefined)
inactive: SR leukemia 68.6% | RPMI-8226 leukemia 68.4% | OVCAR-8 ovarian 85.6% | OVCAR-4 ovarian 96% | SK-OV-3 ovarian 85.9% | OVCAR-3 ovarian 69.2% | HS 578T breast 76.1% | T-47D breast 90.4% | BT-549 breast 70.4% | MDA-MB-435 melanoma 54% | SW-620 colon 83.2% | MCF7 breast 87.9% | HCT-116 colon 69.1% | HCC-2998 colon 91.8% | KM12 colon 92.3%

COc1cc(/C=C2\CCC/C(=C\c3cc(CN4CCCC4)c(O)c(OC)c3)C2=O)cc(CN2CCCC2)c1O
inactive: RPMI-8226 leukemia 14.2% | OVCAR-5 ovarian 39.9% | OVCAR-4 ovarian 47.1% | SK-OV-3 ovarian 102% | IGROV1 ovarian 52.7% | HS 578T breast 63.7% | T-47D breast 95.9% | BT-549 breast 49.2% | SW-620 colon 25.8% | MCF7 breast 14.3% | HCC-2998 colon 52.3% | KM12 colon 11.9%
active: OVCAR-8 ovarian 8.24% | OVCAR-3 ovarian 6.05% | MDA-MB-435 melanoma 8.88% | HCT-116 colon -34.5%

Nc1ccc(-c2nc3ccc4[nH]ncc4c3c3c2CCCC3)cc1F
inactive: RPMI-8226 leukemia 27.3% | OVCAR-8 ovarian 32.2% | OVCAR-5 ovarian 56.8% | OVCAR-4 ovarian 50.2% | IGROV1 ovarian 10.9% | OVCAR-3 ovarian 37.3% | HS 578T breast 17.1% | NCI/ADR-RES ovarian 35.6% | T-47D breast 14.6% | BT-549 breast 10% | MDA-MB-435 melanoma 14.2% | SW-620 colon 18.7% | MCF7 breast 29.2% | HCT-116 colon 11.1% | HCC-2998 colon 44.3% | KM12 colon 12.3%
active: SK-OV-3 ovarian -28.3%

CCCc1cc(C(N)=S)ccn1
inactive: RPMI-8226 leukemia 120% | OVCAR-8 ovarian 99.3% | OVCAR-5 ovarian 105% | OVCAR-4 ovarian 110% | SK-OV-3 ovarian 100% | IGROV1 ovarian 105% | OVCAR-3 ovarian 115% | HS 578T breast 125% | NCI/ADR-RES ovarian 87.8% | T-47D breast 105% | BT-549 breast 98.1% | MDA-MB-435 melanoma 105% | SW-620 colon 107% | MCF7 breast 108% | HCT-116 colon 95.8% | HCC-2998 colon 108%

OCCN1CCN(CC/C=C2\c3ccccc3Sc3ccc(Cl)cc32)CC1
1.43% (active) and 32.3% (inactive): HS 578T breast
-91.4% (active) and 12.7% (inactive): HCC-2998 colon
2.71% (active) and 36.2% (inactive): KM12 colon
17.3% (inactive) and 4.22% (active): MCF7 breast
active: RPMI-8226 leukemia -35.8% and -38.4% | MDA-MB-435 melanoma -70.8% and -44.4% | SW-620 colon -75.2% and 0.592% | HCT-116 colon -59.8% and -45.1%
inactive: OVCAR-8 ovarian 79.4% and 86.4% | OVCAR-5 ovarian 41.8% and 63.4% | OVCAR-4 ovarian 71.9% and 128% | SK-OV-3 ovarian 77.8% and 77.2% | IGROV1 ovarian 26.3% | OVCAR-3 ovarian 42.4% and 37.7% | NCI/ADR-RES ovarian 58.2% and 76.6% | T-47D breast 48.6% and 57.4% | BT-549 breast 67.5%

COc1cc(C(=O)c2ccccc2C(=O)O)c(OC)c2c1CCCC2
inactive: RPMI-8226 leukemia 108% and 93.7% | OVCAR-8 ovarian 104% and 101% | OVCAR-5 ovarian 112% and 106% | OVCAR-4 ovarian 99.3% and 98.9% | SK-OV-3 ovarian 113% and 106% | IGROV1 ovarian 127% and 105% | OVCAR-3 ovarian 93.3% and 105% | HS 578T breast 103% and 112% | T-47D breast 90.9% and 95.7% | BT-549 breast 95.8% and 101% | MDA-MB-435 melanoma 100% and 107% | SW-620 colon 98.2% and 106% | MCF7 breast 97.4% and 99.5% | HCT-116 colon 95.6% and 95.4% | HCC-2998 colon 107% and 101% | KM12 colon 98.7% and 104%

C/C=C(/C)C(=O)O[C@@H]1CC(C)(C)CC2C34OC(=O)[C@@]21CC[C@@]3(C)[C@]1(C)CCC2C(C)(C)C(=O)CC[C@]2(C)C1C[C@@H]4Cl (some centres undefined)
inactive: RPMI-8226 leukemia 91% | OVCAR-8 ovarian 96% | OVCAR-4 ovarian 96.2% | SK-OV-3 ovarian 99.7% | IGROV1 ovarian 96.8% | OVCAR-3 ovarian 115% | HS 578T breast 99.8% | NCI/ADR-RES ovarian 106% | T-47D breast 99.1% | BT-549 breast 108% | MDA-MB-435 melanoma 102% | SW-620 colon 96.7% | MCF7 breast 97.6% | HCT-116 colon 86.2% | HCC-2998 colon 102% | KM12 colon 104%

CC[C@H](C)[C@H](NC(=O)[C@@H](N)CCC(N)=O)C(=O)N[C@@H](Cc1ccc(O)cc1)C(=O)N[C@@H](CCCCN)C(=O)N[C@@H](CCCCN)C(=O)N[C@@H](Cc1ccc(O)cc1)C(=O)N[C@@H](CCCNC(=N)N)C(=O)N[C@H](C(=O)N[C@@H](Cc1c[nH]c2ccccc12)C(=O)N[C@@H](Cc1ccc(O)cc1)C(=O)N[C@@H](CCCNC(=N)N)C(=O)N[C@@H](CCCCN)C(=O)N[C@@H](C)C(=O)N[C@@H](Cc1c[nH]c2ccccc12)C(=O)N[C@@H](CCCCN)C(=O)N[C@H](C(=O)N[C@@H](CC(C)C)C(=O)NCC(=O)N[C@@H](CCCCN)C(=O)N[C@H](C(N)=O)C(C)C)C(C)C)[C@@H](C)O
inactive: RPMI-8226 leukemia 17.9% | OVCAR-8 ovarian 13% | OVCAR-5 ovarian 56.6% | OVCAR-4 ovarian 73.5% | SK-OV-3 ovarian 42.8% | BT-549 breast 16.3% | MDA-MB-435 melanoma 17.9% | SW-620 colon 47.2% | HCT-116 colon 28.7% | HCC-2998 colon 87.5%
active: IGROV1 ovarian -33.4% | OVCAR-3 ovarian -1.52% | HS 578T breast -13% | NCI/ADR-RES ovarian -2.5% | T-47D breast -47% | MCF7 breast -68.3% | KM12 colon -33%

O=C1OCC2=C1C(c1cccc(C(F)(F)F)c1)c1cc3c(cc1N2CCO)CCC3 (centres undefined)
inactive: RPMI-8226 leukemia 17.9% | OVCAR-5 ovarian 36.1% | OVCAR-4 ovarian 52.3% | IGROV1 ovarian 23.5% | HS 578T breast 28% | NCI/ADR-RES ovarian 17.7% | T-47D breast 75% | BT-549 breast 22% | SW-620 colon 24% | MCF7 breast 16.3% | HCC-2998 colon 11.2%
active: OVCAR-8 ovarian 5.39% | SK-OV-3 ovarian 5.48% | OVCAR-3 ovarian -17.8% | MDA-MB-435 melanoma -44.3% | HCT-116 colon 4.17% | KM12 colon 4.92%

COc1ccc(/C=C2/C(=O)N=C3N2NC(c2ccccc2)=CN3c2ccccc2)cc1
inactive: RPMI-8226 leukemia 99.9% | OVCAR-8 ovarian 98.1% | OVCAR-5 ovarian 107% | OVCAR-4 ovarian 102% | SK-OV-3 ovarian 107% | IGROV1 ovarian 95.9% | OVCAR-3 ovarian 111% | HS 578T breast 95.4% | NCI/ADR-RES ovarian 96.9% | T-47D breast 106% | BT-549 breast 96% | MDA-MB-435 melanoma 108% | SW-620 colon 101% | MCF7 breast 99.9% | HCT-116 colon 99.8% | HCC-2998 colon 97.7% | KM12 colon 108%

COc1cc(/C=N/NC(=O)CCN2c3ccccc3Sc3ccccc32)cc(OC)c1OC
inactive: RPMI-8226 leukemia 54.7% | OVCAR-8 ovarian 86.5% | OVCAR-5 ovarian 89% | OVCAR-4 ovarian 68.3% | OVCAR-3 ovarian 99.5% | HS 578T breast 93.7% | NCI/ADR-RES ovarian 87.6% | T-47D breast 41.5% | BT-549 breast 88.6% | MDA-MB-435 melanoma 87.4% | SW-620 colon 90.8% | MCF7 breast 97.3% | HCT-116 colon 80.1% | HCC-2998 colon 113% | KM12 colon 81.4%

Reference: PubChem BioAssay (NCI)
